The values that follow come from PubChem BioAssay (NCATS).

Experiment [1] can be described thus: Quantitative High-Throughput drug screen in 47 multiple myeloma cell lines against the NCATS MIPE library collection: Karpas417_ECACC cell viability assay (AID 1918961). Further: potency means the concentration at half of the fitted maximal effect. Conditions: Karpas417 myeloma viability, CellTiter-Glo ATP luminescence, 48 h; viability (% of DMSO): at 45.8 µM (top of the series). A digest of the protocol: (§1)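 Approved and investigational drugs from MIPE 4.0 were added by pin tool to 500 cells per well. After 48 hours at 37C, ATP-based CellTiter-Glo luminescence indicated remaining viability.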

The nature of experiment [2]: Quantitative High-Throughput drug screen in 47 multiple myeloma cell lines against the NCATS MIPE library collection: KHM11_PLB cell viability assay (AID 1918962). Further: nearly all actives have a fitted effect of over 35% in size. Further: potency means the concentration at half of the fitted maximal effect. The procedure, abridged: (§2)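 Viability readout: CellTiter-Glo luminescence following 5 min room-temperature incubation with reagent. Prior exposure: 48 h, 37C, humidified 5% CO2, 500 cells per well.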
Experiment [3] is described as follows: Quantitative High-Throughput drug screen in 47 multiple myeloma cell lines against the NCATS MIPE library collection: JIM3_ECACC cell viability assay (AID 1918963; further: nearly all actives have a fitted effect of over 35% in size; further: potency means the concentration at half of the fitted maximal effect). A digest of the protocol:
as §2

The nature of experiment [4]: Quantitative High-Throughput drug screen in 47 multiple myeloma cell lines against the NCATS MIPE library collection: INA6_PLB cell viability assay (AID 1918965; further: nearly all actives have a fitted effect of over 55% in size; further: potency means the concentration at half of the fitted maximal effect). A digest of the protocol: as §1
Experiment [5] can be described thus: Quantitative High-Throughput drug screen in 47 multiple myeloma cell lines against the NCATS MIPE library collection: H1112_PLB cell viability assay (AID 1918967; further: nearly all actives have a fitted effect of over 30% in size; further: potency means the concentration at half of the fitted maximal effect). A digest of the protocol:
(§3)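 qHTS of the MIPE 4.0 collection: 500 myeloma cells/well, 48 h drug exposure at 37C in 5% CO2, then CellTiter-Glo for 5 min at room temperature before luminescence reading.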

Experiment [6] in a line: Quantitative High-Throughput drug screen in 47 multiple myeloma cell lines against the NCATS MIPE library collection: KMS12PE_JCRB cell viability assay (AID 1918972). Further: nearly all actives have a fitted effect of over 30% in size. Further: potency means the concentration at half of the fitted maximal effect. A digest of the protocol:
as §1

Experiment [7] in a line: Quantitative High-Throughput drug screen in 47 multiple myeloma cell lines against the NCATS MIPE library collection: MMM1_PLB cell viability assay (AID 1918976). Further: nearly all actives have a fitted effect of over 35% in size. Further: potency means the concentration at half of the fitted maximal effect. The procedure, abridged:
(§4)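 MIPE 4.0 approved/investigational drugs; 500 cells/well; 48 h 37 °C humidified 5% CO2; CTG luminescence readout; DMSO = 100%, media = 0% viability.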

Experiment [8] can be described thus: Quantitative High-Throughput drug screen in 47 multiple myeloma cell lines against the NCATS MIPE library collection: MOLP8_DSMZ cell viability assay (AID 1918977). Further: nearly all actives have a fitted effect of over 45% in size. Further: potency means the concentration at half of the fitted maximal effect. A digest of the protocol: as §4
Experiment [9] can be described thus: Quantitative High-Throughput drug screen in 47 multiple myeloma cell lines against the NCATS MIPE library collection: NCIH929_DSMZ cell viability assay (AID 1918978). Further: nearly all actives have a fitted effect of over 35% in size. Further: potency means the concentration at half of the fitted maximal effect. The procedure, abridged: as §4
A short description of experiment [10]: Quantitative High-Throughput drug screen in 47 multiple myeloma cell lines against the NCATS MIPE library collection: OCIMY1_PLB cell viability assay (AID 1918979). Further: nearly all actives have a fitted effect of over 35% in size. Further: potency means the concentration at half of the fitted maximal effect. A digest of the protocol: as §4
Experiment [11] can be described thus: Quantitative High-Throughput drug screen in 47 multiple myeloma cell lines against the NCATS MIPE library collection: MM1S_ATCC cell viability assay (AID 1918980). Further: nearly all actives have a fitted effect of over 45% in size. Further: potency means the concentration at half of the fitted maximal effect. A digest of the protocol: as §4
Experiment [12] in a line: Quantitative High-Throughput drug screen in 47 multiple myeloma cell lines against the NCATS MIPE library collection: MM1R_ATCC cell viability assay (AID 1918981). Further: nearly all actives have a fitted effect of over 35% in size. Further: potency means the concentration at half of the fitted maximal effect. A digest of the protocol:
as §4

The nature of experiment [13]: Quantitative High-Throughput drug screen in 47 multiple myeloma cell lines against the NCATS MIPE library collection: Karpas25_ECACC cell viability assay (AID 1918968; further: nearly all actives have a fitted effect of over 35% in size; further: potency means the concentration at half of the fitted maximal effect). The procedure, abridged: as §3
Experiment [14] can be described thus: Quantitative High-Throughput drug screen in 47 multiple myeloma cell lines against the NCATS MIPE library collection: KMS12BM_JCRB cell viability assay (AID 1918971). Further: nearly all actives have a fitted effect of over 35% in size. Further: potency means the concentration at half of the fitted maximal effect. The procedure, abridged: (§5)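 Luminescent ATP measurement with CellTiter-Glo gives viability, scaled between DMSO-only wells (100%) and media-only wells (0%). Cells, 500 per well, faced library compounds for 48 hours at 37C.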

Experiment [15] in a line: Quantitative High-Throughput drug screen in 47 multiple myeloma cell lines against the NCATS MIPE library collection: KMS20_JCRB cell viability assay (AID 1918973). Further: nearly all actives have a fitted effect of over 45% in size. Further: potency means the concentration at half of the fitted maximal effect. A digest of the protocol:
as §3

A short description of experiment [16]: Quantitative High-Throughput drug screen in 47 multiple myeloma cell lines against the NCATS MIPE library collection: KMS21BM_JCRB cell viability assay (AID 1918974). Further: potency means the concentration at half of the fitted maximal effect. Conditions: ATP luminescence, 48 h; viability: at 45.8 µM (top of the series). A digest of the protocol:
as §3

Experiment [17] in a line: Quantitative High-Throughput drug screen in 47 multiple myeloma cell lines against the NCATS MIPE library collection: KMS27_JCRB cell viability assay (AID 1918970). Further: nearly all actives have a fitted effect of over 30% in size. Further: potency means the concentration at half of the fitted maximal effect. The procedure, abridged:
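ATP-based viability (CellTiter-Glo luminescence) is measured in cells treated 48 h with approved and investigational drugs at 37 °C. Controls are DMSO-only wells for full viability and media-only wells for none.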

Experiment [18] can be described thus: Quantitative High-Throughput drug screen in 47 multiple myeloma cell lines against the NCATS MIPE library collection: KMS26_JCRB cell viability assay (AID 1918975). Further: nearly all actives have a fitted effect of over 45% in size. Further: potency means the concentration at half of the fitted maximal effect. A digest of the protocol: as §5
Experiment [19] can be described thus: Quantitative High-Throughput drug screen in 47 multiple myeloma cell lines against the NCATS MIPE library collection: JIM1_ECACC cell viability assay (AID 1918964; further: potency means the concentration at half of the fitted maximal effect). A digest of the protocol:
as §3

Experiment [20] in a line: Quantitative High-Throughput drug screen in 47 multiple myeloma cell lines against the NCATS MIPE library collection: JJN3_DSMZ cell viability assay (AID 1918966; further: nearly all actives have a fitted effect of over 50% in size). The procedure, abridged:
as §3

Molecules are shown by their SMILES. Results filed as inconclusive are left out. Calls of active or inactive are those of the source. The call rests on the fitted dose curve; in most records, active means well fitted curve in the direction sought with a large enough effect; inconclusive means small, poorly fitted or top-dose-only effect, or another doubt; inactive means no such curve, though single readings can be large; an effect the other way counts as inactive or inconclusive.

Consider `O=C(O)c1cccnc1`, for which the Potency result in experiment [1], in [3], in experiment [4], in experiment [5], in experiment [6] and in [8] was “inactive” in each case. Moreover, the Potency entry in [9], in [10], in experiment [11] and in experiment [12] was “inactive” throughout. In addition, the Potency was 18.7 µM (active) in experiment [2] and 1.48 µM (active) in [7].
Regarding `COc1cc2c(Nc3ccc(Br)cc3F)ncnc2cc1OCC1CCN(C)CC1`, the Potency result in experiment [1], in experiment [3] and in experiment [16] was “inactive” throughout. Moreover, the Potency was 9.35 µM (active) in [4]; 8.33 µM (active) in experiment [13]; 18.7 µM (active) in [14]; 9.35 µM (active) in [15]; 8.33 µM (active) in experiment [9]; 23.5 µM (active) in [11]. For the same compound, in experiment [12], the Potency is 23.5 µM (active).
As for `Nc1nc(N)nc(-c2cc(Cl)ccc2Cl)n1`, the Potency entry in experiment [1], in [2], in experiment [3], in experiment [5], in experiment [17] and in [14] was “inactive” in each case. The Potency entry in [6], in [8], in experiment [9], in [10] and in experiment [12] was “inactive” in each case. Further, in experiment [7], the Potency is 0.0526 µM (active).
Consider `NCCCC(O)(P(=O)(O)O)P(=O)(O)O`, for which the Potency entry in experiment [1], in [2], in [3], in experiment [6], in [15] and in experiment [18] was “inactive” in each case. Also, the Potency entry in experiment [7], in experiment [8], in experiment [9], in experiment [10] and in [12] was “inactive” in each case. Moreover, the Potency in experiment [13] was 16.6 µM (active); in [11], 11.8 µM (active).
For the compound `COc1cc(NCc2ccc3nc(N)nc(N)c3c2C)cc(OC)c1OC`, the Potency in [1] was 4.18 µM (active); in [2], 8.33 µM (active); in experiment [3] it was 0.418 µM (active); in [4] it was 1.32 µM (active); in [5], 2.64 µM (active); in [13] it was 4.18 µM (active). Besides, the Potency in experiment [14] is 13.2 µM (active); in experiment [6], 0.935 µM (active); in experiment [18] it was 5.9 µM (active); in [7], 8.33 µM (active); in [8], 5.26 µM (active); in experiment [9] it was 3.72 µM (active). In addition, the Potency in [10] was 13.2 µM (active); in [11] it was 8.33 µM (active); in experiment [12] it was 7.43 µM (active).
With `CCn1cc(C(=O)O)c(=O)c2cc(F)c(N3CCNCC3)cc21`, the Potency entry in [1], in experiment [2], in [3], in experiment [5], in experiment [13] and in [17] was “inactive” each time. In addition, the Potency result in experiment [7], in experiment [9] and in experiment [10] was “inactive” each time.
For `CCN1CCCC1CNC(=O)c1cc(S(N)(=O)=O)ccc1OC` (centres undefined), the Potency entry in [1], in experiment [2], in [6], in [18], in experiment [7] and in experiment [9] was “inactive” in each case. The Potency entry in experiment [10] and in [12] was “inactive” in each case. For the same compound, in experiment [13], the Potency is 2.09 µM (active).
For the compound `CCn1cc(C(=O)O)c(=O)c2cc(F)c(N3CCN(C)CC3)cc21`, the Potency entry in experiment [1], in [3], in experiment [5], in experiment [13], in [6] and in experiment [18] was “inactive” each time. Further, the Potency result in experiment [8], in [9] and in experiment [12] was “inactive” in each case. For the same compound, the Potency in experiment [14] was 2.64 µM (active).
As to `COc1ncnc(NS(=O)(=O)c2ccc(N)cc2)c1OC`, the Potency result in experiment [1], in experiment [2], in [3], in [4], in [5] and in experiment [17] was “inactive” in each case. Further, the Potency entry in experiment [14], in experiment [6], in experiment [18], in experiment [8], in experiment [9] and in experiment [10] was “inactive” each time. Further, the Potency entry in experiment [12] was “inactive”. In addition, in [11], the Potency was 23.5 µM (active).
For `COc1cc2nc(N3CCCN(C)CC3)nc(NC3CCN(Cc4ccccc4)CC3)c2cc1OC`, the Potency in experiment [1] was 2.35 µM (active); in [2], 2.35 µM (active); in experiment [3] it was 9.35 µM (active); in [19], 7.43 µM (active); in experiment [5], 5.9 µM (active); in [13], 5.26 µM (active). In addition, the Potency in experiment [17] is 4.18 µM (active); in [14], 14.8 µM (active); in [6] it was 2.35 µM (active); in experiment [16] it was 4.69 µM (active); in experiment [18], 5.26 µM (active); in experiment [7], 5.26 µM (active). For the same compound, the Potency in [8] is 4.69 µM (active); in experiment [9], 2.64 µM (active); in experiment [10], 5.9 µM (active); in experiment [11] it was 2.64 µM (active); in experiment [12], 4.18 µM (active).
As to `NC(=O)c1ccc2[nH]ccc2c1`, the Potency entry in experiment [1], in experiment [3], in experiment [19], in [4], in [5] and in experiment [13] was “inactive” in each case. The Potency result in experiment [14], in [6], in [18], in experiment [9] and in experiment [10] was “inactive” each time.
For the compound `Nc1nc(=S)c2[nH]cnc2[nH]1`, the Potency entry in [1] is “inactive”. Besides, the Potency in experiment [2] was 4.18 µM (active); in [3], 9.35 µM (active); in experiment [5], 14.8 µM (active); in experiment [13], 1.48 µM (active); in experiment [14] it was 5.9 µM (active); in [18], 6.62 µM (active). In addition, the Potency is 3.32 µM (active) in experiment [8], 1.32 µM (active) in [9], 8.33 µM (active) in experiment [10] and 3.72 µM (active) in experiment [11].
Regarding `COc1cc([C@@H]2c3cc4c(cc3[C@H](O)[C@H]3COC(=O)[C@H]23)OCO4)cc(OC)c1OC`, the Potency result in experiment [1], in [2], in experiment [3], in experiment [20], in [13] and in experiment [17] was “inactive” each time. The Potency result in experiment [6], in experiment [16], in experiment [7], in experiment [9], in experiment [10] and in experiment [11] was “inactive” throughout.
As to `COc1ccc2cc3[n+](cc2c1OC)CCc1cc2c(cc1-3)OCO2`, the Potency in [1] was 9.35 µM (active); in experiment [2], 8.33 µM (active); in [4], 6.62 µM (active); in experiment [5], 14.8 µM (active); in experiment [13], 2.64 µM (active); in experiment [17], 16.6 µM (active). For the same compound, the Potency in [14] was 6.62 µM (active); in experiment [6], 16.6 µM (active); in experiment [16], 2.64 µM (active); in [18], 5.9 µM (active); in experiment [7] it was 6.62 µM (active); in [8], 14.8 µM (active). Besides, the Potency in [11] was 14.8 µM (active); in [12], 4.69 µM (active).
